Experiment [1] concerns Sodium/Iodide Symporter (NIS), SLC5A5 (gene 6528). As to the kind of experiment: CPHEA_Stoker_NIS_Inhibition_RAIU: CPHEA's Radioactive Iodide Uptake (RAIU) Assay for Sodium/Iodide Symporter (NIS) Inhibition, Stoker and Laws Labs (AID 2283841). The essentials:
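Iodide uptake read as CPM of intracellular 125I (final 329 pM) after 2 h room-temperature exposure in HEPES-buffered HBSS, pH 7.4. Human NIS-expressing HEK293T cells; six concentrations 0.001–100 uM, 0.5% DMSO, normalised to DMSO wells.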

A short description of experiment [2]: CPHEA_Stoker_NIS_Cytotoxicity: Cytotoxicity Assessment for CPHEA's Radioactive Iodide Uptake (RAIU) Assay for Sodium/Iodide Symporter (NIS) Inhibition, Stoker and Laws Labs (AID 2283897). The essentials:
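CellTiter-Glo ATP luminescence gauged viability in HEK293T cells expressing human NIS after 2 h chemical exposure. Concentrations ran 0.001–100 uM in 0.5% DMSO; DMSO served as baseline for the loss-of-signal fit.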

Experiment [3] relates to turtle Thyroid Hormone Receptor, alpha (TRa), gene 101949057. As to the kind of experiment: ATG_trTRa_XSP2: Attagene TRANS-FACTORIAL Multi-Species (XSP1) HepG2 Assay for turtle Thyroid Hormone Receptor, alpha (TRa) (AID 2283834).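 Note: hits raise reporter mRNA over the DMSO baseline so AC50 marks activators.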 The essentials:
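Readout: reporter mRNA induction, fluorescence after RT-PCR, HpaI digestion and capillary electrophoresis. Transiently transfected HepG2, exogenous NR-Gal4 chimera driving GAL4-UAS reporter, 24 h compound exposure. Activity fitted upward relative to DMSO baseline.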

A short description of experiment [4]: ATG_M_61_XSP2: Attagene TRANS-FACTORIAL Multi-Species (XSP2) HepG2 Assay for M61 Transcription Factor (Internal Marker) (AID 2283835; active = hit-call score of the fitted dose curve at least 0.9, where 1 is the maximum; inactive = score below 0.9;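 note: reporter mRNA of an internal background marker read by RT-PCR and capillary electrophoresis; active means a rise in signal above the DMSO baseline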). The method in brief:
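Transient MRTU transfection of human HepG2; 24 h chemical dosing with 3 nM 6-alpha-fluorotestosterone + 1.5 nM norgestrel added for AR stimulation. RNA isolated, RT, PCR, FAM-labelled, HpaI cut, CE read. Positive direction vs DMSO.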

The target of experiment [5] is zebrafish Thyroid Hormone Receptor beta (TRb), thrb (gene 30607) (UniProt Q9PVE4). The experiment in a line: ATG_zfTRb_XSP2: Attagene TRANS-FACTORIAL Multi-Species (XSP1) HepG2 Assay for zebrafish Thyroid Hormone Receptor beta (TRb) (AID 2283836). The method in brief:
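Reporter transcripts measured by RT-PCR, 6-FAM labelling, HpaI digestion and capillary electrophoresis after 24 h chemical exposure. Human HepG2 cells carry an exogenous zebrafish TRb-GAL4 chimera; medium included 3 nM 6-alpha-fluorotestosterone plus 1.5 nM norgestrel.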

Experiment [6] in a line: ATG_XTT_Cytotoxicity_XSP2: Cytotoxicity Assessment in the Attagene TRANS-FACTORIAL Multi-Species (XSP2) HepG2 Assay (AID 2283837). The method in brief: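 XTT-based cell number read-out in human HepG2 liver cells carrying transfected reporter units, measured 24 h after chemical dosing. Activity is signal loss versus DMSO baseline.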
Experiment [7] deals with frog Thyroid hormone Receptor alpha (TRa), thra-a (gene 397942) (UniProt P15204). As to the kind of experiment: ATG_frTRa_XSP2: Attagene TRANS-FACTORIAL Multi-Species (XSP2) HepG2 Assay for frog Thyroid hormone Receptor alpha (TRa) (AID 2283839). The method in brief:
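Read-out: fluorescent reporter-transcript fragments resolved by capillary electrophoresis after RT-PCR and HpaI cut. Human HepG2 liver cells carry a transfected frog TRα-Gal4 chimera driving a UAS reporter; 24 h exposure, DMSO baseline, positive-direction fit.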

Experiment [8] addresses human Thyroid hormone Receptor alpha (TRa), THRA (gene 7067) (UniProt P10827). The experiment in a line: ATG_hTRa_XSP2: Attagene TRANS-FACTORIAL Multi-Species (XSP2) HepG2 Assay for human Thyroid hormone Receptor alpha (TRa) (AID 2283838). The essentials: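 Reporter transcripts were read by RT-PCR with fluorescent primer extension, HpaI digestion and capillary electrophoresis. These came from HepG2 cells carrying multiplexed TRa-Gal4 TRANS constructs, harvested 24 hours after dosing. The medium also held 6-alpha-fluorotestosterone (3 nM) and norgestrel (1.5 nM), and increases were fitted against DMSO.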

The target of experiment [9] is human Thyroid hormone Receptor beta (TRb), THRB (gene 7068) (UniProt P10828). The experiment in a line: ATG_hTRb_XSP2: Attagene TRANS-FACTORIAL Multi-Species (XSP2) HepG2 Assay for human Thyroid hormone Receptor beta (TRb) (AID 2283840).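 Note: actives raise reporter mRNA so potency reflects agonist-like gain of signal.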 The method in brief:
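Read-out: reporter mRNA induction (RT-PCR, 6-FAM labeling, capillary electrophoresis), gain-of-signal relative to DMSO baseline. Transiently transfected HepG2 TRANS multiplex (NR-Gal4 chimeras, GAL4-UAS reporters), 24 h chemical exposure; medium contained 3 nM 6-alpha-fluorotestosterone plus 1.5 nM norgestrel.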

Experiment [10] in a line: CEETOX_H295R_11DCORT_noMTC: CeeTox H295R High-throughput Steroidogenesis Assay for 11-Deoxycortisol (11DCORT), maximum tolerated concentration (MTC) filtered results only (AID 2283911; active = hit-call score of the fitted dose curve at least 0.9, where 1 is the maximum; inactive = score below 0.9). Particulars: actives raise or lower the signal. The essentials: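 H295R, OECD 456-based; 10 uM forskolin 48 h → compound (0.1% DMSO) 48 h → medium extracted, 11DCORT by LC-MS/MS. Gain/loss vs DMSO control, all concentrations kept regardless of MTT viability.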

Records with an inconclusive call do not appear. Activity calls are given as the source filed them. Rule for the calls, unless noted: active = hit-call score of the fitted dose curve at least 0.9, where 1 is the maximum; inconclusive = response in the unintended direction; inactive = score below 0.9.

Sequence of human Thyroid hormone Receptor alpha (TRa), THRA (gene 7067) (P10827 whole entry, looked up, the tested form may be a part): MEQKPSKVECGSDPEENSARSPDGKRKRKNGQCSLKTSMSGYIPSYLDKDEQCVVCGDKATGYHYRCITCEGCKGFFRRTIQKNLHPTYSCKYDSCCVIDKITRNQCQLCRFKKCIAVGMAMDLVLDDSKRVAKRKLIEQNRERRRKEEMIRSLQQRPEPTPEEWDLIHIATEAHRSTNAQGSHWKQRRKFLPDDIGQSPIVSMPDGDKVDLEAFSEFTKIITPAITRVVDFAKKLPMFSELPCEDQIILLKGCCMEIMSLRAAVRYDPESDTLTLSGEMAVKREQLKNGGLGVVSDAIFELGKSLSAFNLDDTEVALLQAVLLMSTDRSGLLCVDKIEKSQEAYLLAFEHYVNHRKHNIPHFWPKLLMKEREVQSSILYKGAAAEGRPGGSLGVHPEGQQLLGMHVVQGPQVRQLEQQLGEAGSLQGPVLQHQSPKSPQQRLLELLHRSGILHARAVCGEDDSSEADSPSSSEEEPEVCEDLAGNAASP
Sequence of zebrafish Thyroid Hormone Receptor beta (TRb), thrb (gene 30607) (Q9PVE4 whole entry, looked up, the tested form may be a part): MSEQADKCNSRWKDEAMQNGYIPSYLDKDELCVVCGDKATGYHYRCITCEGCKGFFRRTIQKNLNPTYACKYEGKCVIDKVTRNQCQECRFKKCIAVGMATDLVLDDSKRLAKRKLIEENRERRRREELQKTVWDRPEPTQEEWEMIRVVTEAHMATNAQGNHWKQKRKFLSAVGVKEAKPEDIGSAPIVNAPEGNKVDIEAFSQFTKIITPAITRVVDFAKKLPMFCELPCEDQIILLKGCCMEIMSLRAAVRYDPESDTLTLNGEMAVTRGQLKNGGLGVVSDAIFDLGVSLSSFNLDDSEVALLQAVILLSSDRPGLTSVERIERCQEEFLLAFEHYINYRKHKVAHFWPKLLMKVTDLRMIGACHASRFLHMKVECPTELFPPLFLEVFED
Sequence of frog Thyroid hormone Receptor alpha (TRa), thra-a (gene 397942) (P15204 whole entry, looked up, the tested form may be a part): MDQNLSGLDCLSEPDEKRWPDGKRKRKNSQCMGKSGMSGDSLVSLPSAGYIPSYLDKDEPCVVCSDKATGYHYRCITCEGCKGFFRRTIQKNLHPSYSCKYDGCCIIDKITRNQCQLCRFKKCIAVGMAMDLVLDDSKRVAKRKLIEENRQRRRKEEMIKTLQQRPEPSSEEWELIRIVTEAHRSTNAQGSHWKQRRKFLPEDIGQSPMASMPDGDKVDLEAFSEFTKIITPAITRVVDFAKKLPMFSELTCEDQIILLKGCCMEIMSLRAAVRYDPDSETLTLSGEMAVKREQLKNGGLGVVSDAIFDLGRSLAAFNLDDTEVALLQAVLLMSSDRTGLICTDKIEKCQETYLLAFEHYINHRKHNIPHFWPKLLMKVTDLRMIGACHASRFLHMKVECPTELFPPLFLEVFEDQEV
Sequence of human Thyroid hormone Receptor beta (TRb), THRB (gene 7068) (P10828 whole entry, looked up, the tested form may be a part): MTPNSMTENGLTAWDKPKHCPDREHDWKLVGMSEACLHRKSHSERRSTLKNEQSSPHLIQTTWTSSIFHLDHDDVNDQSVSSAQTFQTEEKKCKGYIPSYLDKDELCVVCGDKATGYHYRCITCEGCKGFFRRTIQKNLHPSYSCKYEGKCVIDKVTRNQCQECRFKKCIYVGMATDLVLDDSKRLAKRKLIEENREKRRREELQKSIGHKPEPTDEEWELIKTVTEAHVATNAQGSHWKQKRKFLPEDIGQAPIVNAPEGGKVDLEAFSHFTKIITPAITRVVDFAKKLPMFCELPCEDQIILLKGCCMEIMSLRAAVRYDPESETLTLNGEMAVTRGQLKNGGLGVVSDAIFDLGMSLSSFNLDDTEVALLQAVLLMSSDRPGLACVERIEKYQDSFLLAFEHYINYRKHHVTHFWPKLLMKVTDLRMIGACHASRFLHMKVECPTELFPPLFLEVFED

Regarding `Nc1ccccc1N`, the outcome in experiment [1] and in [2] was inactive.

In the case of `CCCCC(CC)COC(=O)CC(C(=O)OCC(CC)CCCC)S(=O)(=O)O` (stereo not given), the outcome in experiment [1] and in [2] was inactive.

As for `FC(F)(F)C(F)(F)C(F)(F)C(F)(F)C(F)(F)C(F)(F)CCI`, the result in experiment [1] and in experiment [2] was inactive.

`CC(=O)C(C)=CC1C(C)=CCCC1(C)C` (stereo not given): the compound was classed as inactive in experiment [3], in experiment [4], in [5], in experiment [6] and in experiment [7].

Turning to `C=CCOC(=O)c1ccccc1C(=O)OCC=C`, the compound was called inactive in experiment [3], in experiment [4], in experiment [5], in [6], in experiment [8] and in experiment [7]. Besides, the outcome in [9] was inactive.

As for `CCc1c(C(=O)NN2CCCCC2)nn(-c2ccc(Cl)cc2Cl)c1-c1ccc(Br)cc1`, the result in experiment [2] was inactive.

Turning to `CC(C)(C)c1cc(O)c(C(C)(C)C)cc1O`, the result in [4], in [5], in experiment [7], in [1] and in experiment [2] was inactive.

Turning to `O=C(OCCCCCOC(=O)c1ccccc1)c1ccccc1`, the outcome in experiment [2] and in [10] was inactive.

As to `Oc1ccc2c(c1)OC[C@@H](N1CCC(O)(c3ccc(F)cc3)CC1)[C@H]2O`, the result in experiment [1] and in experiment [2] was inactive.

In the case of `COc1ccc(S(=O)(=O)N2C(=O)[C@@](c3ccccc3OC)(N3C[C@H](O)C[C@H]3C(=O)N(C)C)c3cc(Cl)ccc32)c(OC)c1`, the result in experiment [1] and in experiment [2] was inactive.

With `O=c1c(O)c(-c2ccc(O)c(O)c2)oc2cc(O)cc(O)c12`, the outcome in experiment [1] and in experiment [2] was inactive.

`Cc1ccc(C)c(C)c1`: the outcome in experiment [2] was inactive.

With `CN[C@H]1CC[C@@H](c2ccc(Cl)c(Cl)c2)c2ccc(S(N)(=O)=O)cc21`, the result in experiment [2] was inactive.

As for `NC(=O)Cn1c(=O)cc(CCN2CCN(c3nccc4sccc34)CC2)c2ccc(F)cc21`, the result in experiment [1] and in experiment [2] was inactive.

As to `O=C(N[C@@H](Cc1ccccc1)[C@@H](O)C(=O)N1C[C@@H](O)[C@@H](O)C1)c1cc2cc(Cl)ccc2[nH]1`, the result in [2] was inactive.

On to `Cc1oc(-c2ccccc2)nc1CCOc1cccc2c1ccn2CCC(=O)O`, for which the outcome in experiment [2] was inactive. Further, in experiment [10], the AC50 – broadly, the concentration at which the activity in the assay is half-maximal – is 9.6 µM (active).

As for `CCCc1cc(=O)[nH]c(=S)[nH]1`, the call in [3], in experiment [5], in [8] and in [7] was inactive.

With `Oc1ccc2ccccc2c1N=Nc1ccccc1`, the result in [1] and in [2] was inactive.

(Values after PubChem BioAssay (EPA / NIEHS).)
